Data from ChEMBL document CHEMBL1961873, “Compounds: GSK PKIS; Assays: Nanosyn kinase panel” (2012).

Biological target: MAP kinase-interacting serine/threonine-protein kinase 2 (Homo sapiens) (UniProt Q9HBH9)
Conditions: at 1 µM

Chain of MAP kinase-interacting serine/threonine-protein kinase 2 (Homo sapiens) (Q9HBH9 whole entry, looked up): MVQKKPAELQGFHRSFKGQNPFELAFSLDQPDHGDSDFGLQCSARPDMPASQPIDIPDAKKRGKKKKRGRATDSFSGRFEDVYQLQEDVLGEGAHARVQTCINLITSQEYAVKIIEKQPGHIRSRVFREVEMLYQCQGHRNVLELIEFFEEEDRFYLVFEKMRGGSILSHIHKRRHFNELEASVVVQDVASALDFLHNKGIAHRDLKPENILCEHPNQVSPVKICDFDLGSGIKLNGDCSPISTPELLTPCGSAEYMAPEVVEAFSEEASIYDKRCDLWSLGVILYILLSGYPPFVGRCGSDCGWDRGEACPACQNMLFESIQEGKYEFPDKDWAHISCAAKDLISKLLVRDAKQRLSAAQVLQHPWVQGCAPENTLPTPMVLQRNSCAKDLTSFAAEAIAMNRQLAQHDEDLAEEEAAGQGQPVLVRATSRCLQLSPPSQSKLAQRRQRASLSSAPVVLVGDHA

Structure (SMILES)	inhibition [%]
FC(F)(F)c1cccc(-c2nn3ncccc3c2-c2ccnc(Nc3ccc4c(c3)OCCO4)n2)c1	1.61
CCNC(=O)O[C@H]1CN[C@H](C#Cc2cc3ncnc(Nc4ccc(OCc5cccc(F)c5)c(Cl)c4)c3s2)C1	5.72
CNC(=O)c1cncc(/C=C/c2ccccc2Cl)c1	17.6

Biological target: Serine/threonine-protein kinase MARK2 (Homo sapiens) (UniProt Q7KZI7);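 note: mean percent inhibition of PAR-1Balpha kinase activity, reported from the GSK PKIS screen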
Sequence (Q7KZI7 whole entry): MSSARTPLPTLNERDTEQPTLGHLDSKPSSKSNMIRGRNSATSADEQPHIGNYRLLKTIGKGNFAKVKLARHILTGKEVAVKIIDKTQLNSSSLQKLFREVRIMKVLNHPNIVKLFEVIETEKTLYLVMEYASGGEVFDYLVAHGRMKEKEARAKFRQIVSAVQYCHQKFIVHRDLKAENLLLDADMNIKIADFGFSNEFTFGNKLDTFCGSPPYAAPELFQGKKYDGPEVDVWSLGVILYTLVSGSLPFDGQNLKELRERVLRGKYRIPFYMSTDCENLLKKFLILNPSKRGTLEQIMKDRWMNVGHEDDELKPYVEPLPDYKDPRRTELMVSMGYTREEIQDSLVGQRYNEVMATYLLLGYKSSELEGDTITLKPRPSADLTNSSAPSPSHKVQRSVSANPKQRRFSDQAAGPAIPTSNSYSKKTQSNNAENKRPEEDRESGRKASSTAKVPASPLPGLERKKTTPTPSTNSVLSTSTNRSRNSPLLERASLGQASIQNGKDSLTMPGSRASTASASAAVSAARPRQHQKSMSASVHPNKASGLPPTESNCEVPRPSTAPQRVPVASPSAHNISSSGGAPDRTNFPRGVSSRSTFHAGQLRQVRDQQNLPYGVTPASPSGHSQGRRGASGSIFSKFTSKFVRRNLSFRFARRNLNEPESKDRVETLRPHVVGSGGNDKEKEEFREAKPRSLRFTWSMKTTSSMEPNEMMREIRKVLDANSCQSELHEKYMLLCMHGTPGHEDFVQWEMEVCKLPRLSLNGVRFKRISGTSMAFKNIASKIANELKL
Conditions: at 0.1 µM

Structure (SMILES)	inhibition [%]
CCc1nn2ncccc2c1-c1ccnc(NC2CC2)n1	1.31
COC(=O)c1sc(-n2cnc3cc(OC)c(OC)cc32)cc1OCc1ccccc1C(F)(F)F	-1.89
[O-][S+]1CCN(Cc2ccc(-c3ccc4ncnc(Nc5ccc(OCc6cccc(F)c6)c(Cl)c5)c4c3)o2)CC1	2.19
CCn1c(-c2nonc2N)nc2c(C#CC(C)(C)O)ncc(OC3CCNCC3)c21	19.3
CC(C)(CO)CNC(=O)c1ccc2c(c1)/C(=N/Nc1ccc(S(N)(=O)=O)cc1)C(=O)N2	3.29
CCCN1CCC(c2ccc(Nc3nc(Nc4cc(F)ccc4C(N)=O)c4cc[nH]c4n3)c(OC)c2)CC1	7.99
COc1ccc(-c2cc(-c3c[nH]nc3-c3ccccn3)ccn2)cc1	2.97
COc1ccc(-c2cc3c(N)ncnc3o2)cc1	-0.22
COC(=O)Nc1nc2ccc(S(=O)(=O)c3ccc(NC(=O)Nc4cc(C(F)(F)F)ccc4F)cc3)cc2[nH]1	-2.72
Fc1ccc(-c2nn3ccccc3c2-c2ccncc2)cc1	-0.63
CN1CCC(n2cnc(-c3ccc(F)cc3)c2-c2ccnc(N)n2)CC1	-1.15
COc1cccc(-n2ncc3c(N/N=C/c4ccc(F)cc4)ncnc32)c1	1.91
Fc1cccc(COc2ccc(Nc3ncnc4sc(-c5ccco5)cc34)cc2Cl)c1	1.08
Fc1ccc(-c2cc(-c3c[nH]nc3-c3ccccn3)ccn2)cc1	-3.26
CCCN(CCS(C)(=O)=O)Cc1ccc(-c2ccc3ncnc(Nc4ccc(OCc5cccc(F)c5)c(Cl)c4)c3c2)o1	-0.65
COc1cccc(-c2c[nH]c3c(N/N=C/c4ccncc4)ncnc23)c1	0.99
CC1=C(C(=O)Nc2cc(Cl)c3[nH]ncc3c2)C(c2ccc(C(F)(F)F)cc2)CC(=O)N1 (configuration not stated)	1.6

Structure (SMILES)	inhibition [%]
CS(=O)(=O)CCNCc1coc(-c2ccc3ncnc(Nc4ccc(OCc5ccccc5)cc4)c3c2)c1	-0.55
CCn1c(-c2nonc2N)nc2cnc(Oc3cccc(NC(=O)c4ccc(N(C)C)cc4)c3)cc21	0.56
CNC(=O)c1cc(-c2ccc(F)cc2)cc(-c2ccc(S(=O)(=O)N3CCCC3)cc2)c1N	2.35
O=S(=O)(CCNCc1ccc(-c2ccc3ncnc(Nc4ccc(OCc5cccc(F)c5)c(Cl)c4)c3c2)o1)c1ccccc1	0.66
N#Cc1c(NC(=O)c2ccc(F)cc2)sc2c1CCCC2	0.6
CNC(=O)c1cccc(C#Cc2cncnc2Nc2ccc(OCc3cccc(F)c3)c(Cl)c2)c1	-2.05
CCn1c(-c2nonc2N)nc2c(C#CC(C)(C)O)nc(OC[C@H](N)c3ccccc3)cc21	1.39
Nc1ncc(-c2cccc(S(N)(=O)=O)c2)c2scc(-c3ccc(F)c(Cl)c3)c12	0.24
c1ccc(COc2ccc(Nc3ncnc4ccc(-c5ccco5)cc34)cc2)cc1	-1.72
N#Cc1c(NC(=O)CN2CCOCC2)sc2c1CCCC2	1.3
NS(=O)(=O)c1ccc(N/N=C2\C(=O)Nc3ccc4ncccc4c32)cc1	5.97
O=C(O[C@H]1CN[C@H](C#Cc2cc3ncnc(Nc4ccc(Cc5ccccc5)cc4)c3s2)C1)N1CCOCC1	-0.11
CC(=O)Nc1cccc(C#Cc2cncnc2Nc2ccc(OCc3cccc(F)c3)c(Cl)c2)c1	-0.32
Cc1cccc(Nc2ncc(-c3ccccc3)o2)c1	2.22
FC(F)(F)c1cccc(-c2nn3ncccc3c2-c2ccnc(Nc3ccc4c(c3)OCCO4)n2)c1	-1.11
CCNC(=O)O[C@H]1CN[C@H](C#Cc2cc3ncnc(Nc4ccc(OCc5cccc(F)c5)c(Cl)c4)c3s2)C1	-0.45
CNC(=O)c1cncc(/C=C/c2ccccc2Cl)c1	1.5
